Test results reported in PubChem BioAssay (NCATS).
Inconclusive results are not listed. The source made the active and inactive calls. Unless noted, calls follow the shape of the dose curve; as a rule, active = well fitted curve in the direction sought with a large enough effect; inconclusive = small, poorly fitted or top-dose-only effect, or another doubt; inactive = no such curve, though single readings can be large; an effect the other way counts as inactive or inconclusive.

Legend:
[1] = biological target: Cytochrome P450 2C9 (Homo sapiens) (UniProt P11712); assay: qHTS Assay for Inhibitors and Substrates of Cytochrome P450 2C9 (AID 883); also: nearly all actives have a fitted effect of over 60% in size; also: potency is read from the fitted curve at half-maximal effect
Method in brief: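 Signal: luciferase luminescence reporting luciferin produced by CYP2C9. Conditions: 10nM enzyme, Luciferin-H 100uM at KM, 25mM KPO4, 37C, 60 min NADPH-driven reaction. Reference: 57uM sulphaphenazole as 100% inhibition.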

CP260 = assay: qHTS profiling for inhibitors of Plasmodium falciparum proliferation (AID 504749); also: nearly all actives have a fitted effect of over 60% in size; conditions: P. falciparum in erythrocytes, SYBR Green DNA, 72 h; series mostly up to 28.7 µM
Method in brief: (§1)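 Readout was DNA-dye fluorescence from lysed cultures, ex 485/em 535 nm. Parasitized red cells had grown 72 h with compound; data scaled between 0.29 uM artemisinin and DMSO wells and corrected using vehicle-only plates.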

TAB113 = assay: as above; conditions: P. falciparum in erythrocytes, SYBR Green DNA, 72 h; series mostly up to 28.7 µM
Method in brief: as §1

CP215 = assay: as above; conditions: P. falciparum in erythrocytes, SYBR Green DNA, 72 h; series mostly up to 28.7 µM
Method in brief: as §1

CP291 = assay: as above; conditions: P. falciparum in erythrocytes, SYBR Green DNA, 72 h; series mostly up to 28.7 µM
Method in brief: as §1

CP315 = assay: as above; conditions: P. falciparum in erythrocytes, SYBR Green DNA, 72 h; series mostly up to 28.7 µM
Method in brief: as §1

DIV17 = assay: as above; conditions: P. falciparum in erythrocytes, SYBR Green DNA, 72 h; series mostly up to 28.7 µM
Method in brief: as §1

GB4 = assay: as above; conditions: P. falciparum in erythrocytes, SYBR Green DNA, 72 h; series mostly up to 28.7 µM
Method in brief: as §1

PC26 = assay: as above; conditions: P. falciparum in erythrocytes, SYBR Green DNA, 72 h; series mostly up to 28.7 µM
Method in brief: as §1

[2] = biological target: Guanine nucleotide-binding protein G(i) subunit alpha-1 (Homo sapiens) (UniProt P63096); assay: qHTS Assay for Inhibitors of RGS12 GoLoco Motif Activity (Green Fluorophore) (AID 879);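 also: negative values mean loss of peptide binding seen as reduced polarization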
Method in brief: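 Fluorescence polarization assay: 50 nM Gαi1 with 10 nM FITC-labeled RGS12 GoLoco peptide in 10 mM Tris pH 7.5, 150 mM NaCl, 0.1 mM GDP, 0.05% NP40, 10 min at room temperature with compound.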

[3] = biological target: Pyruvate kinase (Leishmania mexicana) (UniProt Q27686); assay: qHTS Validation Assay for Inhibitors of Leishmania Mexicana Pyruvate Kinase (AID 945)
Method in brief: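 Pyruvate kinase activity of E451W LmPYK (0.2 nM) was followed as ATP output after 1 h at room temperature with 0.5 mM PEP and 0.1 mM ADP, detected by PKLight luminescence.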

[4] = biological target: Estrogen receptor (Homo sapiens) (UniProt P03372); assay: qHTS assay for small molecule antagonists of estrogen receptor alpha signaling (AID 588513; active = well fitted curve in the direction sought with a large enough effect in the signal ratio, with a control signal flat, not every such curve was filed as active; the % refers to the signal ratio)
Method in brief: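 Fluorescence from CCF4 substrate after 2 h at room temperature gave reporter activity; cells had been exposed to compound and 0.5nM 17-beta-estradiol for 18 h at 37 C. Hill-equation fitting yielded IC50 and maximal response.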

[5] = biological target: Glucocorticoid receptor (Homo sapiens) (UniProt P04150); assay: qHTS assay for small molecule antagonists of glucocorticoid receptor signaling (AID 588533; active = well fitted inhibition curve with a large enough effect in the signal ratio, with a control signal flat, not every such curve was filed as active; the % refers to the signal ratio;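 also: cells stimulated with 2 nM dexamethasone as agonist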)
Method in brief: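 Antagonist-mode qHTS: compound titrations added to GRE-bla HeLa cells, then dexamethasone 2 nM final; 18 h, 37 C. CCF4 FRET fluorescence normalized to dexamethasone and DMSO; IC50 from Hill fit.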

[6] = biological target: Peroxisome proliferator-activated receptor delta (Homo sapiens) (UniProt Q03181); assay: qHTS assay for small molecule agonists of peroxisome proliferator-activated receptor delta signaling (AID 588534; calls by dose curve)
Method in brief: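 Reporter cells were plated and held 5 hrs at 37 C before compounds were added. After 18 hrs at 37 C, CCF4 dye was loaded for 2 hrs at RT and fluorescence measured.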

[7] = biological target: Thyroid hormone receptor beta (Homo sapiens) (UniProt P10828); assay: qHTS assay for small molecule agonists of thyroid hormone receptor beta signaling (AID 588545; calls by dose curve)
Method in brief: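 Cells (2500/well) were seeded, incubated 4 hrs at 37 C, dosed with a compound series, incubated 18 hrs, loaded with CCF4 dye for 2 hrs at RT, then read for fluorescence. Data were scaled between DMSO (0%) and 10 nM T3 (100%).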

[8] = biological target: Tumor necrosis factor (Homo sapiens) (UniProt P01375); assay: qHTS assay to identify small molecules that stimulate Tumor Necrosis Factor-alpha (TNF-alpha) secretion (AID 651757; active = well fitted curve in the direction sought with a large enough effect in the signal ratio; the % refers to the signal ratio)
Method in brief: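 Secreted TNF-alpha from compound-treated THP-1 cells (17 hrs, 37 C) was quantified with a homogeneous time-resolved fluorescence antibody assay.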

[9] = MultiTox-Fluor Cytotoxicity Assay - LYMP1-002 - Live Cells (AID 955);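 also: cells exposed to compound for 16 hours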
Method in brief: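 Cytotoxicity in the human lymphoblastoid line LYMP1-002 is measured as loss of live-cell protease activity after 16 h treatment in complete culture medium. AC50 is derived from Hill-equation fits of qHTS concentration-response data.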

[10] = Cell Viability - LYMP2-022 (AID 987); also: nearly all actives have a fitted effect of over 55% in size; also: potency is read from the fitted curve at half-maximal effect
Method in brief: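 Acute toxicity in a human lymphoblastoid line is scored as decreased intracellular ATP after 24 hr compound treatment at 37 C. ATP is measured by CellTiter-Glo luminescence; curves are fitted with the Hill equation to give AC50.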

[11] = qHTS assay for small molecule antagonists of the retinoid-related orphan receptor gamma (ROR-gamma) signaling pathway - cell viability counter screen (AID 720652; active = well fitted curve in the direction sought with a large enough effect in the repeat runs; an effect the other way counts as inactive or inconclusive;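 also: CHO reporter cells with doxycycline-induced ROR-gamma expression; compound exposure lasted 16 hr before ATP read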)
Method in brief: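 Cytotoxicity is quantified via intracellular ATP (CellTiter-Glo luminescence) in doxycycline-induced CHO ROR response element-luciferase reporter cells treated with compound for 16 hr at 37 C, 5% CO2.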

[12] = Cell Viability - LYMP2-017 (AID 972);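 also: cells exposed to compound for 24 hours at 37 °C; nearly all actives have a fitted effect of over 55% in size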; also: potency is read from the fitted curve at half-maximal effect
Method in brief: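 Steps: plate 2500 lymphoblastoid cells per well; incubate 5 hr at 37 C; add compound across a concentration series and incubate 24 hr at 37 C; add CellTiter-Glo and read luminescence after 30 min at room temperature; fit Hill curves for AC50.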

Measured: Potency

Chain of Tumor necrosis factor (Homo sapiens) (P01375 whole entry, looked up): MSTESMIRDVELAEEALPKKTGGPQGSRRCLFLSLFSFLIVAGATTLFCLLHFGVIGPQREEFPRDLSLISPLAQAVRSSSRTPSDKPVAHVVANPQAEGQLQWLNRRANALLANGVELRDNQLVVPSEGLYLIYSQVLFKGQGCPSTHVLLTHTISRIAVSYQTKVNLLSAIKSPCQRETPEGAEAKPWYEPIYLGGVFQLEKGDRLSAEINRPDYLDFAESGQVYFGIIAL
Chain of Estrogen receptor (Homo sapiens) (P03372 whole entry, looked up): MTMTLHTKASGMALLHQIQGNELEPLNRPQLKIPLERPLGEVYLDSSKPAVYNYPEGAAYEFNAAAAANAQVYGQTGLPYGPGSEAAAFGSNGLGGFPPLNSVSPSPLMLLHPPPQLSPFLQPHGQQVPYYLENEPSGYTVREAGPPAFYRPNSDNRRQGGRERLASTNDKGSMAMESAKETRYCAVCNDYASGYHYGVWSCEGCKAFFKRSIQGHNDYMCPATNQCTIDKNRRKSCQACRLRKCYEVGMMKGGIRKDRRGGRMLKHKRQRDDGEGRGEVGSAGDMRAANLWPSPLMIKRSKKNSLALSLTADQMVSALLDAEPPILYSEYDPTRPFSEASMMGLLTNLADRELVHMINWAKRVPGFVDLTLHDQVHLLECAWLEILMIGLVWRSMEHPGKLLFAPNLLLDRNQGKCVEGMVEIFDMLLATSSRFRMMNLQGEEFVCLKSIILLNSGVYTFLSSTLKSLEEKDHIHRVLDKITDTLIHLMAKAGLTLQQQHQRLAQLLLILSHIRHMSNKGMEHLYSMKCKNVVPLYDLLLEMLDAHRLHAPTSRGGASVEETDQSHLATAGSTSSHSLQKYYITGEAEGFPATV
Chain of Peroxisome proliferator-activated receptor delta (Homo sapiens) (Q03181 whole entry, looked up): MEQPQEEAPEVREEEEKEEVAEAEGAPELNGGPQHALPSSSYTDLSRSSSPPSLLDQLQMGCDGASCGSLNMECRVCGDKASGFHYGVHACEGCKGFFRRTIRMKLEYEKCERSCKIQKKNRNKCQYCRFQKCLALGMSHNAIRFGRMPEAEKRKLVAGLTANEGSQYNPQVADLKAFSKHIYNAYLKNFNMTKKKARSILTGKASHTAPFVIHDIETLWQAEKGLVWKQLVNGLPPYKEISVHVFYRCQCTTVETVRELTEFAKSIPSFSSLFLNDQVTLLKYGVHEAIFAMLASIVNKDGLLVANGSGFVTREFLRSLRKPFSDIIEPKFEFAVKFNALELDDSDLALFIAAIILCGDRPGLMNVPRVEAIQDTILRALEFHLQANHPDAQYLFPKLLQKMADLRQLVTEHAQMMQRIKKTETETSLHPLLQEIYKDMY
Chain of Guanine nucleotide-binding protein G(i) subunit alpha-1 (Homo sapiens) (P63096 whole entry, looked up): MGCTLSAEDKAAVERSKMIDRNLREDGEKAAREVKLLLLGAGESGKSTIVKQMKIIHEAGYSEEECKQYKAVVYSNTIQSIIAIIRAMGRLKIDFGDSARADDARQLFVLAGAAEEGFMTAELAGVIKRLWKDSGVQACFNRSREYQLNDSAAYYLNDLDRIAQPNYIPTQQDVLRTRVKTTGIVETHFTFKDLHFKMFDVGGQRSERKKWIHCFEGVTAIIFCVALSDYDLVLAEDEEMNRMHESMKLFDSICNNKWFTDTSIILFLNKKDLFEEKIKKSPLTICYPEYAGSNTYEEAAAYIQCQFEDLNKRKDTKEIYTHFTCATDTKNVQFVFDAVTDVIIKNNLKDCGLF
Chain of Cytochrome P450 2C9 (Homo sapiens) (P11712 whole entry, looked up): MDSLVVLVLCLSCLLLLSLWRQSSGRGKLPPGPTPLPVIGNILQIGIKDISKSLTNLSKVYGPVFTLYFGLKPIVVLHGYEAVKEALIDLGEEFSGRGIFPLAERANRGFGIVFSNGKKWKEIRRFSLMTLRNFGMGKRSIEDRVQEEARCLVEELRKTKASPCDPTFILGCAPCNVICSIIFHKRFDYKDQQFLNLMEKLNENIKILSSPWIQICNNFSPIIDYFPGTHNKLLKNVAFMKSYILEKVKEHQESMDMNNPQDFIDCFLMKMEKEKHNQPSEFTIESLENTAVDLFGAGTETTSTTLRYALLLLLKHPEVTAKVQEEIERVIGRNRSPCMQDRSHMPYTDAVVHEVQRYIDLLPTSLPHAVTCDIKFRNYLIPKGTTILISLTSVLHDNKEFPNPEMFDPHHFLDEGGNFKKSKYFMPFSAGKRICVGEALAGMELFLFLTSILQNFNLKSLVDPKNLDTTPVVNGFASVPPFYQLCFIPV
Chain of Thyroid hormone receptor beta (Homo sapiens) (P10828 whole entry, looked up): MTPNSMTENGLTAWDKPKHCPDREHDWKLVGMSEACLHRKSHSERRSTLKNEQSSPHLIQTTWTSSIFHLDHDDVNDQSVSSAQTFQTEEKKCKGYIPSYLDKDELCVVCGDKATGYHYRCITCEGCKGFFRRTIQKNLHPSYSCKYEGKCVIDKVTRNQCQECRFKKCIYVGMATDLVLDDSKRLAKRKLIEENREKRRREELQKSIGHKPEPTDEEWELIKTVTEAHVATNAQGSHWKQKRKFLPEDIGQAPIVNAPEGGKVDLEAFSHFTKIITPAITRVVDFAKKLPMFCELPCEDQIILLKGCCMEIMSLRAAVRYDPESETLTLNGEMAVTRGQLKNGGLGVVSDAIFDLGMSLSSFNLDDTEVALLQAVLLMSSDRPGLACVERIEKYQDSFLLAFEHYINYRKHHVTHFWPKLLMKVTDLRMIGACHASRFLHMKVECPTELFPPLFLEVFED
Chain of Glucocorticoid receptor (Homo sapiens) (P04150 whole entry, looked up): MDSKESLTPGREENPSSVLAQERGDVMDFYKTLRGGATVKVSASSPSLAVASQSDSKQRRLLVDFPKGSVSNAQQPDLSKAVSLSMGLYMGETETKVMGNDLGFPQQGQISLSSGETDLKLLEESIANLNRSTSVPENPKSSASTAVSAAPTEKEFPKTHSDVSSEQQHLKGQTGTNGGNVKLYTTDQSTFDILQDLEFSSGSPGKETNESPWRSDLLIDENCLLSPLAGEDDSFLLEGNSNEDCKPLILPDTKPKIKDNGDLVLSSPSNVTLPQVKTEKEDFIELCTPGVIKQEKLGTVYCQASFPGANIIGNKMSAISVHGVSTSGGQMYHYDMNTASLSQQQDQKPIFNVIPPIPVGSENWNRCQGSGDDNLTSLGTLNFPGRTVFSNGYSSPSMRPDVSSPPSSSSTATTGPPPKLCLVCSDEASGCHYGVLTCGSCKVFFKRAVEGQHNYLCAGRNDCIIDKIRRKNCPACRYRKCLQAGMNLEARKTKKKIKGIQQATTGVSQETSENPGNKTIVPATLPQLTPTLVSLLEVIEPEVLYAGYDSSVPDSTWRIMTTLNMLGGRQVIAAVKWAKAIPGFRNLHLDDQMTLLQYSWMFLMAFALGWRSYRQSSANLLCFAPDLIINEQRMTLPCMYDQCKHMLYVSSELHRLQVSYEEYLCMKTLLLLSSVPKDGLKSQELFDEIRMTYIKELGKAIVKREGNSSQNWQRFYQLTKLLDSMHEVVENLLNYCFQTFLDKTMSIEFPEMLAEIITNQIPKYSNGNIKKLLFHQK
Chain of Pyruvate kinase (Leishmania mexicana) (Q27686 2-499 E452W): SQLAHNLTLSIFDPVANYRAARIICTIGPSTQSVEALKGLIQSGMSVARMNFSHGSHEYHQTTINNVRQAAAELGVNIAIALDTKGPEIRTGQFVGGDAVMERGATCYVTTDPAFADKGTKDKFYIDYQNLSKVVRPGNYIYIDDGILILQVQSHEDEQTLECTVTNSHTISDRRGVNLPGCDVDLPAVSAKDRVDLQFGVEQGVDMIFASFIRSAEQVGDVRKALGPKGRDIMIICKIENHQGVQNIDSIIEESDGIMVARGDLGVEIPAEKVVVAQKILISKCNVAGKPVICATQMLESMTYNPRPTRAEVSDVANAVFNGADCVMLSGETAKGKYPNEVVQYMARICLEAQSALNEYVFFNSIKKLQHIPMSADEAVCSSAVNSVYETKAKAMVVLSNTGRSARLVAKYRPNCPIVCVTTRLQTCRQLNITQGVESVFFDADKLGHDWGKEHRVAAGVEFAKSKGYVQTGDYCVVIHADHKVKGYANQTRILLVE

COCC(=O)N1CCC2(CCCN(Cc3ccncc3)C2)CC1
active: [1] 5.01 µM

C[C@]12CC[C@H](O)CC1=CCC1C2CC[C@]2(C)C(=O)CC[C@@H]12 (stereo not given in full)
inactive: CP260 | TAB113

CCCC[N+]1(C)C2CC(OC(=O)C(CO)c3ccccc3)CC1C1OC12 (stereo not given)
inactive: CP215 | CP260 | CP291 | CP315 | DIV17 | GB4 | PC26 | TAB113

O=C(OC1CCN(CCCl)CC1)C(c1ccccc1)c1ccccc1
inactive: [2] | [3]

O=C(Oc1ccccc1)N1CCC2(CCN(Cc3ccncc3)CC2)CC1
active: [1] 3.98 µM

CC1=NCCc2c1[nH]c1cc(O)ccc21
inactive: [1]

ClC1=C(Cl)C2(Cl)C3C4C=CC(C4)C3C1(Cl)C2(Cl)Cl (stereo not given)
inactive: [4] | [5] | [6] | [7] | [8]

c1ccc(N=Nc2ccccc2)cc1
inactive: [9] | [10] | [5] | [7] | [8] | [11]

COc1cc(C=C(C#N)C#N)cc(O)c1O
active: [1] 2.51 µM
inactive: [2] | [3]

CCNc1nc(Cl)nc(NC(C)C)n1
inactive: [9] | [12] | [10] | [4] | [5] | [6] | [8] | [11]

C=CCc1ccc2c(c1)OCO2
inactive: [9] | [12] | [10] | [5]

COC(=O)NC(=S)Nc1ccccc1NC(=S)NC(=O)OC
inactive: [9] | [12] | [10] | [4] | [5] | [6] | [7] | [8] | [11]

COc1ccc2c(c1O)-c1c(OC)c(OC)cc3c1[C@H](C2)N(C)CC3
inactive: [1]

O=S1OCC2C(CO1)C1(Cl)C(Cl)=C(Cl)C2(Cl)C1(Cl)Cl (stereo not given)
inactive: [9] | [4] | [7] | [8]

NCC#Cc1ccccc1
inactive: [2] | [3]

O=C(O)COc1ccc(Cl)cc1Cl
inactive: [9] | [12] | [10] | [5] | [8] | [11]

CCCN(CCC)C(=O)Cc1c(-c2ccc(Cl)cc2)nc2c(Cl)cc(Cl)cn12
inactive: [2] | [3]

C=CCc1ccc(OC)cc1
inactive: [9] | [12] | [10] | [6] | [11]

CCNC[C@H](O)c1cccc(O)c1
inactive: CP215 | CP260 | CP291 | CP315 | DIV17 | GB4 | PC26 | TAB113

CCOCN(C(=O)CCl)c1c(C)cccc1CC
inactive: [8] | [11]
active: [12] 50.1 µM

ClC(Cl)=C(c1ccc(Cl)cc1)c1ccc(Cl)cc1
inactive: [9] | [12] | [10] | [4] | [5] | [6] | [7]

COP(=S)(OC)Oc1ccc([N+](=O)[O-])cc1
inactive: [9] | [12] | [10] | [4] | [6] | [11]

ClC1=C(Cl)C2(Cl)C3C(Cl)C=CC3C1(Cl)C2(Cl)Cl (stereo not given)
inactive: [4] | [5] | [6] | [7]

CCc1cccc(CC)c1N(COC)C(=O)CCl
inactive: [9] | [4] | [6] | [7] | [8] | [11]

ClC1=C(Cl)C2(Cl)C3C4CC(C5OC45)C3C1(Cl)C2(Cl)Cl (stereo not given)
active: [10] 39.8 µM
inactive: [4] | [5] | [6] | [7] | [8] | CP215 | CP315 | DIV17 | GB4 | PC26

C/C=C/c1ccc2c(c1)OCO2
inactive: [12] | [10] | [7] | [8] | [11]

CNC(=O)O/N=C/C(C)(C)SC
inactive: [12] | [4] | [5] | [6] | [7] | [11]

C[C@]12CC[C@H](O)C[C@@H]1CC[C@H]1[C@H]2CC[C@]2(C)C(=O)CC[C@@H]12
inactive: [2] | [3]

CC(C)c1c(CN(C)[C@@H](C)Cc2ccccc2)n(C)n(-c2ccccc2)c1=O
active: [1] 7.94 µM
inactive: CP215 | CP260 | CP291 | CP315 | DIV17 | GB4 | PC26 | TAB113

CN(C)C(=O)Oc1cc(OC(=O)N(C)C)cc([C@@H](O)CNC(C)(C)C)c1
inactive: CP215 | CP260 | CP291 | CP315 | DIV17 | GB4 | PC26 | TAB113

C[N+]1(C)[C@@H]2CC[C@H]1CC(OC(=O)[C@@H](CO)c1ccccc1)C2 (stereo not given in full)
inactive: [2] | [3] | CP215 | CP260 | CP291 | DIV17 | GB4 | PC26 | TAB113

CC[C@@]1(c2ccc(N)cc2)CCC(=O)NC1=O
inactive: [2] | [3] | CP215 | CP260 | CP291 | CP315 | DIV17 | GB4 | PC26 | TAB113

COc1ccc(C[C@H]2c3cc(OC)c(OC)cc3CCN2C)cc1OC
inactive: [1]

CCC[C@@](C)(COC(N)=O)COC(=O)NC(C)C
inactive: [1]

C[C@@]12CCC(=O)C=C1C=C[C@H]1[C@H]3CC[C@](O)(CCC(=O)O)[C@]3(C)CC[C@@H]12
inactive: CP215 | CP291 | CP315

C[C@H](N)[C@@H](O)c1ccccc1
inactive: CP215 | CP260 | CP315 | DIV17 | GB4 | PC26 | TAB113

COc1ccc2c(c1OC)C(=O)O[C@H]2[C@H]1c2cc3c(cc2CCN1C)OCO3
inactive: [2] | [3]
active: [1] 3.98 µM

C[N+]1([O-])[C@@H]2CC(OC(=O)[C@@H](CO)c3ccccc3)C[C@@H]1[C@H]1O[C@H]12 (stereo not given in full)
inactive: CP260 | CP291 | CP315 | DIV17 | GB4 | PC26 | TAB113

CC1=C2[C@@H]3OC(=O)[C@@H](C)[C@@H]3CC[C@]2(C)C=CC1=O
inactive: CP215 | CP260 | CP291 | CP315 | DIV17 | GB4 | PC26

COc1ccc(OC)c([C@H](O)[C@H](C)N)c1
inactive: [2] | [3]
